Experimental data published in PubChem BioAssay (Tox21).
Results filed as inconclusive are left out. Calls of active or inactive are those of the source. Unless noted, calls follow the shape of the dose curve; as a rule, active = well fitted curve in the direction sought with a large enough effect in the repeat runs; inconclusive = weak or mixed curves; inactive = no such curve, though single readings can be large; an effect the other way counts as inactive or inconclusive.

Assays:
[1] = qHTS assay for small molecule agonists of the p53 signaling pathway (AID 651631; calls by dose curve; also: nearly all actives have a fitted effect of over 15% in size)
Summary of the method: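 Read-out is beta-lactamase FRET fluorescence measured 2 h after substrate addition at room temperature, in HCT-116 cells with a p53 response element-driven reporter exposed to compounds for 16 h at 37 °C.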

[2] = qHTS assay for small molecules that induce genotoxicity in human embryonic kidney cells expressing luciferase-tagged ATAD5 (AID 651632); also: nearly all actives have a fitted effect of over 15% in size
Summary of the method: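 HEK293T cells carrying luciferase-tagged ATAD5 were given compound or DMSO vehicle and incubated 16 hr at 37C, 5% CO2. Luciferase activity was read after 30 min at room temperature with Amplite; a rise signals genotoxic stress.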

[3] = qHTS assay for small molecule agonists of the p53 signaling pathway - cell viability (AID 651633; calls by dose curve;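 also: p53RE-bla HCT reporter cells with a stable beta-lactamase p53 reporter; series mostly up to about 83 µM; nearly all actives have a fitted effect of over 30% in size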)
Summary of the method: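 p53RE-bla cells, seeded at 4,000 per well and rested 5 h at 37 C/5% CO2, received compounds in DMSO for 16 h at 37 C. CellTiter-Glo was then added, and luminescence was read after 30 min at room temperature to gauge cytotoxicity.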

[4] = qHTS assay for small molecules that induce genotoxicity in human embryonic kidney cells expressing luciferase-tagged ATAD5 - cell viability (AID 651634; calls by dose curve; also: nearly all actives have a fitted effect of over 25% in size)
Summary of the method: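 HEK293T cells carrying luciferase-tagged ATAD5, 2,000 cells/well, exposed to compound for 15.5 hr at 37C. Viability read as live-cell protease activity by CellTiter-Fluor fluorescence after 30 min at 37C.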

[5] = qHTS assay for small molecule disruptors of the mitochondrial membrane potential - cell viability (AID 720634; calls by dose curve;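 also: human HepG2 liver cancer cells; series mostly up to about 83 µM; nearly all actives have a fitted effect of over 20% in size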)
Summary of the method: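 HepG2 cells, 2,000 per well, attached overnight, then treated 1 hr at 37 C, 5% CO2. Viability read as ATP by CellTiter-Glo luminescence after 30 min at room temperature. Read in the same wells as the m-MPI membrane-potential dye assay.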

[6] = qHTS assay for small molecule disruptors of the mitochondrial membrane potential (AID 720635)
Summary of the method: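 HepG2 cells (2,000/well) attached overnight at 37C, then took compound for 1 hr at 37C, 5% CO2. Mito-MPS dye was added for 30 min; fluorescence was read at 490/535 nm (monomers) and 540/590 nm (aggregates).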

[7] = qHTS assay to test for compound auto fluorescence at 590 nm (red) in HepG2 cells (AID 720674)
Summary of the method: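 Rose Bengal sodium served as the red fluorophore standard. HepG2 monolayers (overnight attachment, MEM with 10% FBS) were exposed to test compounds for 1 hr at 37 C and read at Ex 540/Em 590 nm.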

[8] = qHTS assay to test for compound auto fluorescence at 535 nm (green) in HepG2 cells (AID 720675)
[9] = qHTS assay to test for compound auto fluorescence at 460 nm (blue) in HEK293 cells (AID 720678)
Summary of the method: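 Measured: blue fluorescence (Ex 405/Em 460 nm) of compound-treated HEK293 cells, incubated overnight at 37C with 5% CO2 and scaled to triamterene equivalents.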

[10] = qHTS assay to test for compound auto fluorescence at 590 nm (red) in HEK293 cells (AID 720679)
Summary of the method: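 Using HEK293 cells at 2,000 per well, the screen added 23 nL of each compound after cell attachment and incubated overnight (37C, 5% CO2). The plate reader then captured red-label fluorescence, Ex/Em 540/590nm.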
% is scaled to controls: 0 for no effect and ±100 for the full control effect.

CC(C)COC(=O)/C=C/c1ccccc1
inactive: outcome [1] | outcome [2] | outcome [3] | Potency [4] | outcome [5] | Potency [6] | outcome [7] | outcome [8] | outcome [9]

CCS(=O)(=O)CCn1c([N+](=O)[O-])cnc1C
inactive: outcome [1] | outcome [2] | outcome [3] | Potency [4] | outcome [5] | Potency [6] | fluorescence, relative to Rose Bengal [7] 0.187% [at 18.6 µM] | fluorescence, % of fluorescein control [8] -0.217% [at 18.6 µM] | fluorescence, % of triamterene [9] -0.271% [at 18.6 µM]

CCCCCCCCCCCCCCCC(=O)NCCO
inactive: outcome [1] | outcome [2] | outcome [3] | Potency [4] | outcome [5] | Potency [6] | outcome [7] | outcome [8] | outcome [9]

CC(C)(c1ccc(Oc2ccc3c(c2)C(=O)OC3=O)cc1)c1ccc(Oc2ccc3c(c2)C(=O)OC3=O)cc1
inactive: outcome [1] | outcome [2] | outcome [3] | Potency [4] | outcome [5] | Potency [6] | outcome [7] | outcome [8] | outcome [9] | outcome [10]

CCN1CN(CC)CN(CC)C1
inactive: outcome [1] | outcome [2] | outcome [3] | Potency [4] | outcome [5] | Potency [6] | outcome [7] | outcome [8] | outcome [9] | outcome [10]

O=C(O)C(=O)Nc1cccc(-c2nn[nH]n2)c1
inactive: outcome [1] | outcome [2] | outcome [3] | Potency [4] | outcome [5] | Potency [6] | outcome [7] | outcome [8] | outcome [9] | outcome [10]

CCCCCCCCCCCCCCCCI
inactive: outcome [1] | outcome [2] | outcome [3] | Potency [4] | outcome [5] | Potency [6] | fluorescence, relative to Rose Bengal [7] 0.0421% [at 18.6 µM] | fluorescence, % of fluorescein control [8] -0.0199% [at 18.6 µM] | fluorescence, % of triamterene [9] 0.0613% [at 18.6 µM]

COC(OC)C(C)c1ccccc1 (configuration not stated)
inactive: outcome [1] | outcome [2] | outcome [3] | Potency [4] | outcome [5] | Potency [6] | outcome [7] | outcome [8] | outcome [9]

NC(=O)NC(=O)Cc1ccccc1
inactive: outcome [1] | outcome [2] | outcome [3] | Potency [4] | outcome [5] | Potency [6] | outcome [7] | outcome [8] | outcome [9] | outcome [10]

Nc1ccnc(=O)[nH]1
inactive: outcome [1] | outcome [2] | outcome [3] | Potency [4] | outcome [5] | Potency [6] | outcome [7] | outcome [8] | outcome [9] | outcome [10]

C1=C\CC/C=C\CC/1
inactive: outcome [1] | outcome [2] | outcome [3] | Potency [4] | outcome [5] | Potency [6] | outcome [7] | outcome [8] | outcome [9] | outcome [10]

Nc1c(NC/C=C\COc2cc(CN3CCCCC3)ccn2)c(=O)c1=O
inactive: outcome [1] | outcome [2] | outcome [3] | Potency [4] | outcome [5] | Potency [6] | outcome [7] | outcome [8] | outcome [9] | outcome [10]

Cc1cc(C)cc([N+](=O)[O-])c1
inactive: outcome [1] | outcome [2] | outcome [3] | Potency [4] | outcome [5] | Potency [6] | outcome [7] | outcome [8] | outcome [9] | outcome [10]

O=C(O)CCNC(=O)c1ccccc1
inactive: outcome [1] | outcome [2] | outcome [3] | Potency [4] | outcome [5] | Potency [6] | outcome [7] | outcome [8] | outcome [9] | outcome [10]

CCCCCCCC/C=C\CCCCCCCC(=O)OC[C@@H](O)[C@H]1OC[C@H](O)[C@H]1O
inactive: outcome [1] | outcome [2] | outcome [3] | Potency [4] | outcome [5] | Potency [6] | outcome [7] | outcome [8] | outcome [9] | outcome [10]

Nc1ccc(S(=O)(=O)NC(=O)c2ccccc2)cc1
inactive: outcome [1] | outcome [2] | outcome [3] | Potency [4] | outcome [5] | Potency [6] | fluorescence, relative to Rose Bengal [7] 0.536% [at 18.6 µM] | fluorescence, % of fluorescein control [8] -0.394% [at 18.6 µM] | fluorescence, % of triamterene [9] -0.236% [at 18.6 µM] | fluorescence, % of fluorescent control [10] -0.801% [at 18.6 µM]

CCCCCCCCCCC
inactive: outcome [1] | outcome [2] | outcome [3] | Potency [4] | outcome [5] | Potency [6] | outcome [7] | outcome [8] | outcome [9]

Cc1ccc(S(=O)(=O)NC(=O)NC2CCCCCCC2)cc1
inactive: outcome [1] | outcome [2] | outcome [3] | Potency [4] | outcome [5] | Potency [6] | outcome [7] | outcome [8] | outcome [9] | outcome [10]

C[C@H](CCC(=O)NCC(=O)O)[C@H]1CC[C@H]2[C@@H]3[C@H](O)C[C@@H]4C[C@H](O)CC[C@]4(C)[C@H]3C[C@H](O)[C@]12C
inactive: outcome [1] | outcome [2] | outcome [3] | Potency [4] | outcome [5] | Potency [6] | outcome [7] | outcome [8] | outcome [9] | outcome [10]

CNC(=O)NC
inactive: outcome [1] | outcome [2] | outcome [3] | Potency [4] | outcome [5] | Potency [6] | outcome [7] | outcome [8]

O=C(O)/C=C/c1ccccc1
inactive: outcome [1] | outcome [2] | outcome [3] | Potency [4] | outcome [5] | Potency [6] | outcome [7] | outcome [8] | outcome [9] | outcome [10]

CCCCCCCCCOCC1CO1 (configuration not stated)
inactive: outcome [1] | outcome [2] | outcome [3] | Potency [4] | outcome [5] | Potency [6] | outcome [7] | outcome [8] | outcome [9] | outcome [10]

Cc1nc(C)nc(N2C[C@@H](C)N(c3ccnc([C@@H](C)O)n3)[C@@H](C)C2)n1
inactive: outcome [1] | outcome [2] | outcome [3] | Potency [4] | outcome [5] | Potency [6] | outcome [7] | outcome [8] | outcome [9] | outcome [10]

CCCCCCCCC(=O)OCC
inactive: outcome [1] | outcome [2] | outcome [3] | Potency [4] | outcome [5] | Potency [6] | outcome [7] | outcome [8] | outcome [9] | outcome [10]
